Experimental findings from PubChem BioAssay (NCI) are described below.

What all share (experiment): NCI-60 one-dose screen, 48 h (100 = growth as untreated, 0 = no growth, -100 = all killed)
One assay has as its system NCI-H322M lung. As to conditions: 10 µM unless noted.
The next assay relates to HOP-62 NSCLC. To be noted: 10 µM unless noted.
The subject of a further assay is NCI-H460 lung. As to conditions: 10 µM unless noted.
Another assay has as its system HOP-92 NSCLC. As to conditions: 10 µM unless noted.
The test system of the next assay is NCI-H522 lung. To be noted: 10 µM.
Another assay relates to A549/ATCC NSCLC. As to conditions: 10 µM unless noted.
The next assay concerns 786-0 renal. To be noted: 10 µM unless noted.
For the next assay, the system named is COLO 205 colon. As to conditions: 10 µM unless noted.

Structures are written as SMILES. The panel holds about 83,000 compounds, 20% with a hit somewhere; the sample as a whole holds those more often.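 Single-dose data. Exposure time 48 hours. Values below 10 considered active.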 A number with no mark means an inactive call. The source made the active and inactive calls.

Turning to `NS(=O)(=O)c1cc(Br)c2c(c1)S(=O)(=O)NCN2`, the growth with NCI-H322M lung is 119%; in the assay with HOP-62 NSCLC it was 113%; with NCI-H460 lung, 112%; in the assay on HOP-92 NSCLC, 93%; in the assay with NCI-H522 lung, 102%; in the assay with A549/ATCC NSCLC it was 101%. For the same compound, the growth in the assay on 786-0 renal is 106%; in the assay with COLO 205 colon it was 114%.

As for `COc1cc(C2=NN(c3ccc(S(N)(=O)=O)cc3)C(c3ccc(Cl)cc3)C2)cc(OC)c1OC` (stereo unspecified), the growth in the assay on NCI-H322M lung was 66.9%; with HOP-62 NSCLC it was 60.6%; in the assay with NCI-H460 lung, 25.8%; with HOP-92 NSCLC it was 23.3%; in the assay with NCI-H522 lung it was 44.9%; with A549/ATCC NSCLC, 26.2%. The growth with 786-0 renal is 66.5%; in the assay with COLO 205 colon, 48.5%.

As to `COc1ccc(/C=C2\Oc3cc(C)c(Cl)cc3C2=O)cc1OC`, the growth is 107% with NCI-H322M lung; 111% in the assay on HOP-62 NSCLC; 103% with NCI-H460 lung; 101% in the assay on HOP-92 NSCLC; 82.7% with NCI-H522 lung; 98.3% with A549/ATCC NSCLC. Further, the growth in the assay on 786-0 renal was 95.7%.

As to `O=[N+]([O-])c1ccc(O)c2ncccc12`, the growth in the assay on NCI-H322M lung is 31.6%; in the assay with HOP-62 NSCLC, 50.9%; in the assay on NCI-H460 lung it was 23.2%; in the assay with HOP-92 NSCLC, 67.4%; with NCI-H522 lung, 51.6%; in the assay with A549/ATCC NSCLC it was 46.6%. In addition, the results for the growth in the assay with 786-0 renal and with COLO 205 colon were 66.5% and 80.5%, respectively.

Take `COC(=O)c1c2c(c(C)[n+]([O-])c1C)C(=O)C=C(NCc1ccc(Cl)cc1)C2=O`: the growth was -7.11% (active) in the assay on NCI-H322M lung; 2.25% (active) in the assay on HOP-62 NSCLC; 0.382% (active) in the assay with NCI-H460 lung; -27.9% (active) with HOP-92 NSCLC; -15.1% (active) in the assay with NCI-H522 lung; -16.5% (active) with A549/ATCC NSCLC. The growth in the assay on 786-0 renal is 7.94% (active).

As for `CC1CCCCN1S(=O)(=O)c1ccc(CN=C=S)cc1` (stereo unspecified), the growth in the assay with NCI-H322M lung is 96.6%; in the assay on HOP-62 NSCLC, 108%; with NCI-H460 lung, 88.4%; in the assay with HOP-92 NSCLC, 60.8%; in the assay with A549/ATCC NSCLC, 102%; in the assay on 786-0 renal, 55.9%. Also, the growth in the assay on COLO 205 colon was 52.8%.

Consider `CCOC(=O)c1c(-c2cc(OC)c(OC)c(OC)c2)csc1N`, for which the growth with NCI-H322M lung was 99.4%; in the assay with HOP-62 NSCLC it was 80%; in the assay with NCI-H460 lung it was 104%; in the assay with NCI-H522 lung it was 79.6%; in the assay on A549/ATCC NSCLC, 96.9%; in the assay with 786-0 renal, 112%. Moreover, the growth in the assay with COLO 205 colon was 90.7%.

With `Cc1c(C(=O)Nc2nc(-c3ccccc3)cs2)nnn1-c1ccccc1Br`, the growth was 79.5% [50 µM] in the assay on NCI-H322M lung; 94.7% [50 µM] in the assay on HOP-62 NSCLC; 45.2% [50 µM] with NCI-H460 lung; 57.4% [50 µM] in the assay with HOP-92 NSCLC; 30.9% [50 µM] in the assay with A549/ATCC NSCLC; 66.7% [50 µM] in the assay with 786-0 renal. For the same compound, the growth in the assay on COLO 205 colon is 42.3% [50 µM].

`O=C(Nc1nc2ccccc2[nH]1)C(=O)Nc1nc2ccccc2[nH]1`: the growth in the assay on NCI-H322M lung was 91.8%; with HOP-62 NSCLC it was 98.6%; in the assay on NCI-H460 lung, 98.5%; in the assay on NCI-H522 lung, 101%; in the assay on A549/ATCC NSCLC it was 97.5%; with 786-0 renal it was 108%. The growth in the assay on COLO 205 colon is 103%.

Regarding `COc1ccccc1/C=C/C(=O)/C=C/c1ccccc1O`, the growth in the assay with NCI-H322M lung was 24.9%; with HOP-62 NSCLC it was 62%; in the assay on NCI-H460 lung, -58.2% (active); in the assay with NCI-H522 lung, 30.1%; in the assay with A549/ATCC NSCLC, 6.86% (active); in the assay on 786-0 renal, -44% (active). In the assay on COLO 205 colon, the growth was -48.6% (active).

With `COc1cc(/C=C/C(=O)C(=Cc2ccc(F)c(F)c2)C(=O)/C=C/c2ccc(O)c(OC)c2)ccc1O`, the growth was 59.4% in the assay with NCI-H322M lung; 22.1% in the assay on HOP-62 NSCLC; 1.97% (active) with NCI-H460 lung; -48.3% (active) in the assay with NCI-H522 lung; 44.2% with A549/ATCC NSCLC; 40.8% in the assay with 786-0 renal. Further, the growth in the assay on COLO 205 colon is 58.1%.

On to `CCCCNNC(=O)c1ccc(Br)cc1`, for which the growth was 59.3% in the assay on NCI-H322M lung; 55.5% in the assay on HOP-62 NSCLC; 50.1% in the assay on NCI-H460 lung; 57.6% with A549/ATCC NSCLC; 79% in the assay on 786-0 renal; 46.1% with COLO 205 colon.

With `Cc1ccc2c(N/N=C\c3ccco3)cc(C)nc2n1`, the growth in the assay on HOP-62 NSCLC was 83.3%; in the assay on NCI-H460 lung, 34.1%; in the assay on HOP-92 NSCLC it was 40.4%; with NCI-H522 lung, 88.6%; with A549/ATCC NSCLC, 46.4%; with 786-0 renal, 49.2%. Also, the growth in the assay with COLO 205 colon is 8.81% (active).

Regarding `COc1cccc(OC(=O)c2ccccc2)c1OC(=O)c1ccccc1`, the growth is 61.7% in the assay on HOP-62 NSCLC; 81.6% with NCI-H460 lung; 40% in the assay on HOP-92 NSCLC; 78% in the assay on A549/ATCC NSCLC; 101% with 786-0 renal; 108% in the assay on COLO 205 colon.

For the compound `O=[N+]([O-])c1ccc(C=C2C(Cl)=C(Cl)C(Cl)=C2Cl)cc1`, the growth in the assay on NCI-H322M lung was 121%; with HOP-62 NSCLC it was 78.3%; in the assay on NCI-H460 lung, 90.6%; in the assay with NCI-H522 lung, 46.1%; with A549/ATCC NSCLC, 92.1%; in the assay with 786-0 renal, 19.8%. The growth in the assay on COLO 205 colon was 54%.
